Inconclusive results are not listed. Entries that show only a call come without a potency. The source made the active and inactive calls. The call rests on the fitted dose curve; in most records, active means well fitted inhibition curve with a large enough effect; inconclusive means small, poorly fitted or top-dose-only effect; inactive means flat fitted curve, though single readings scatter.
Biological target: Ubiquitin carboxyl-terminal hydrolase 1 (Homo sapiens) (UniProt O94782)
Assay: Inhibitors of USP1/UAF1: Pilot qHTS (AID 504865); further: nearly all actives have a fitted effect of over 35% in size
Settings: purified USP1/UAF1, Ub-rhodamine cleavage fluorescence; series mostly up to 54.9 µM
Description: Deubiquitinating enzymes (DUBs) are a class of enzymes that can cleave isopeptide bond formed between the C-terminal carboxylate of ubiquitin and a lysine side-chain amino group on the target protein. Among them, ubiquitin specific proteases (USPs) constitute the largest DUB family. Human USPs are emerging as promising targets for pharmacological intervention because of their connection to a number of human diseases, including prostate, colon and breast cancer (1, 2), pediatric acute lymphoblastic leukemia (3), and familial cylindromatosis (4). The advantage of inhibiting USPs lies in the potential specificity of therapeutic intervention that can lead to better efficacy and reduce nonspecific side effects.
In a collaboration between the University of Delaware and the NIH Chemical Genomics Center, a high-throughput screen assay was developed to screen for USP1/UAF1 inhibitors. This miniaturized assay has a fluorescent read-out and is used to screen the NIH Molecular Libraries Small Molecule Repository (MLSMR) in order to identify a small molecule that inhibits USP1.
NIH Chemical Genomics Center [NCGC]
NIH Molecular Libraries Probe Centers Network [MLPCN]
Assay Submitter (PI): Zhihao Zhuang, University of Delaware
1. Priolo, C., et al. (2006) The isopeptidase USP2a protects human prostate cancer from apoptosis. Cancer Res 66, 8625-8632
2. Popov, N., et al. (2007) The ubiquitin-specific protease USP28 is required for MYC stability. Nat Cell Biol 9, 765-774
3. De Pitta, C., et al. (2005) A leukemia-enriched cDNA microarray platform identifies new transcripts with relevance to the biology of pediatric acute lymphoblastic leukemia. Haematologica 90, 890-898
4. Kovalenko, A., et al. (2003) The tumour suppressor CYLD negatively regulates NF-kappaB signalling by deubiquitination. Nature 424, 801-805
3 microliters of reagents (buffer in columns 3 and 4 as negative control and 1nM USP1/UAF1 complex in columns 1, 2, and 5-48) are dispensed into Greiner black solid bottom 1536-well assay plates. Compounds are then transferred via Kalypsys pin tool equipped with 1536-pin array (10nl slotted pins, V&P Scientific, San Diego, CA). Following an incubation step of 15 min at room temperature, 1ul of Ub-Rho substrate (150nM final concentration) is added to initiate the reaction. The plates are immediately centrifuged at 1000 rpm for 15 seconds, and subsequently transferred to a ViewLux high-throughput CCD imager (PerkinElmer) wherein kinetic measurements of fluorescence are acquired using 480 nm excitation/540 nm emission filter set (6 reads every 60 seconds, see Table 1). All reagents are diluted in an assay buffer consisting of 50mM HEPES (pH 7.8), 0.5mM EDTA, 0.1 mg/ml BSA, 1mM TCEP, and 0.01% Tween-20.
Potency means the concentration at half of the fitted maximal effect.

Chain of Ubiquitin carboxyl-terminal hydrolase 1 (Homo sapiens) (O94782 whole entry, looked up): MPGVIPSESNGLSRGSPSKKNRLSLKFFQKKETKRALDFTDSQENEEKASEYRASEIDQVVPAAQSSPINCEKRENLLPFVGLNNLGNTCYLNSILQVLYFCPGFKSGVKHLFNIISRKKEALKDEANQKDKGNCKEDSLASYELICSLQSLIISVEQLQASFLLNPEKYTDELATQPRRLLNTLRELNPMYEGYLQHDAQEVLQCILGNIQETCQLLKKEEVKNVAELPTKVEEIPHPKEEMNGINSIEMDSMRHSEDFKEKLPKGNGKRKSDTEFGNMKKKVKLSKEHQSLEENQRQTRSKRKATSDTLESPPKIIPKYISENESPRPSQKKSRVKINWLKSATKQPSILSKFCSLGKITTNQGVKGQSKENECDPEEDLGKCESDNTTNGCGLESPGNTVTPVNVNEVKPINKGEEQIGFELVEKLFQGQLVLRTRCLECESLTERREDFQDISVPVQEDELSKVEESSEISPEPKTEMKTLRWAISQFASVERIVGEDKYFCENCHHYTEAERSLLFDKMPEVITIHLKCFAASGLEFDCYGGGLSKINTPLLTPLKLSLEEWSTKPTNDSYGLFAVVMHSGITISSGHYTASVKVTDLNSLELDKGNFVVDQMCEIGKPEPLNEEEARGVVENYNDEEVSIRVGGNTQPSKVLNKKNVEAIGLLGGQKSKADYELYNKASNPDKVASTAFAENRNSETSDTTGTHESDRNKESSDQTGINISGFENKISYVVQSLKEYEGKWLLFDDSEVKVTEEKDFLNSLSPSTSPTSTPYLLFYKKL

Row | Structure (SMILES) | Potency
1 | Cn1c(=O)cnc2cnc(OCc3ccccc3)nc21 | inactive
2 | COCCn1c(=O)c(-c2cc(F)cc(F)c2)nc2cnc(N3CCOCC3)nc21 | inactive
3 | C=C1CCC2[C@](C)(CO)C(O)CC[C@]2(C)C1C/C=C1/C(=O)OCC1O (stereo not given in full) | inactive
4 | COc1ncc2nc(-c3ccc(F)cc3)c(=O)n(C)c2n1 | inactive
5 | CN1CCN(c2ncc3nc(-c4ccccc4)c(=O)n(CCc4ccccc4)c3n2)CC1 | inactive
6 | COc1ccccc1-c1nccc(NCc2cnc(C)cn2)n1 | inactive
7 | COc1ccc(-c2nc3cnc(Nc4cccc(OC)c4)nc3n(C)c2=O)cc1 | inactive
8 | COCCn1c(=O)c(C)nc2cnc(N3CCN(C)CC3)nc21 | inactive
9 | COc1ccc(-n2c(=O)cnc3cnc(N(C)C)nc32)cc1 | inactive
10 | CN(C)C(=O)c1ccc(-c2cc(Nc3ccccc3)ncn2)cc1 | inactive
11 | CN1CCN(c2ccnc(-c3ccoc3)n2)CC1 | inactive
12 | CCNc1ncc2nc(-c3ccccc3)c(=O)n(Cc3cccs3)c2n1 | inactive
13 | c1ccc(Nc2cc(-c3ccoc3)ncn2)cc1 | inactive
14 | COc1cccc(Cn2c(=O)c(-c3cc(F)cc(F)c3)nc3cnc(N(C)C)nc32)c1 | inactive
15 | O=c1c(-c2cc(F)cc(F)c2)nc2cnc(N3CCNCC3)nc2n1C1CC1 | inactive
16 | COc1cccc(Cn2c(=O)c(-c3cn(C)c4ccccc34)nc3cnc(N4CCNCC4)nc32)c1 | 14.1 µM (active)
17 | COCCn1c(=O)c(C)nc2cnc(N(C)C)nc21 | inactive
18 | COCCNc1cc(-c2ccccc2C(F)(F)F)ncn1 | inactive
19 | Cc1noc(C)c1-c1cc(Nc2ccc(F)cc2)ncn1 | inactive
20 | Cc1noc(C)c1-c1cc(NCc2ccccc2)ncn1 | inactive

Row | Structure (SMILES) | Potency
21 | COc1ccc(-c2nc3cnc(N4CCOCC4)nc3n(C3CC3)c2=O)cc1 | inactive
22 | COc1cccc(Nc2ncc3nc(-c4cn(C)c5ccccc45)c(=O)n(CCC#N)c3n2)c1 | inactive
23 | CN(C)C(=O)c1ccc(-c2nc(NC3CCNCC3)c3ccccc3n2)cc1 | inactive
24 | CS(=O)(=O)Nc1cccc(-c2ccc3ncnc(N4CCNCC4)c3c2)c1 | inactive
25 | COc1ccc(-c2nc3cnc(Oc4cccc(Cl)c4)nc3n(C3CC3)c2=O)cc1 | inactive
26 | COc1ccc(CNc2ccnc(-c3ccccc3C(F)(F)F)n2)c(OC)c1 | 11.2 µM (active)
27 | CN(C)Cc1ccccc1-c1cc(N(C)Cc2ccco2)ncn1 | inactive
28 | O=c1c(-c2cccs2)nc2cnc(N3CCNCC3)nc2n1CCc1ccccc1 | inactive
29 | CN1CCN(c2cc(-c3ccccc3C(F)(F)F)ncn2)CC1 | inactive
30 | COc1ccc(-n2c(=O)c(-c3cccs3)nc3cnc(N4CCOCC4)nc32)cc1 | inactive
31 | CN(C)Cc1ccccc1-c1nc(NC2CCNCC2)c2ccccc2n1 | inactive
32 | COCCn1c(=O)c(C)nc2cnc(Oc3ccccc3)nc21 | inactive
33 | COCCn1c(=O)c(-c2ccc(Cl)cc2)nc2cnc(Oc3cccc(Cl)c3)nc21 | inactive
34 | COc1ccc(-c2nc3cnc(N4CCN(C)CC4)nc3n(Cc3ccc(F)cc3)c2=O)cc1 | inactive
35 | CN(C)Cc1ccccc1-c1nc(NCc2cccs2)c2ccccc2n1 | inactive
36 | CN(C)Cc1ccccc1-c1nc(N(C)C)c2ccccc2n1 | inactive
37 | CCNc1ncc2nc(C)c(=O)n(C3CC3)c2n1 | inactive
38 | CN(C)c1ncc2nc(-c3ccccc3)c(=O)n(C[C@H]3CCCO3)c2n1 | inactive
39 | COc1cccc(-c2ccc3ncnc(NCc4ccccc4)c3c2)c1 | inactive
40 | COc1ccc(-c2nc3cnc(N4CCN(C)CC4)nc3n(Cc3cccs3)c2=O)cc1 | inactive
